According to PubChem BioAssay (NCATS):
Inconclusive results are not listed. Activity calls are given as the source filed them. Unless noted, the call rests on the fitted dose curve; in most records, active means well fitted curve in the direction sought with a large enough effect; inconclusive means small, poorly fitted or top-dose-only effect, or another doubt; inactive means no such curve, though single readings can be large; an effect the other way counts as inactive or inconclusive.

Columns and labels:
[1] = target: Lysosomal acid glucosylceramidase (Homo sapiens) (UniProt P04062); test: Glucocerebrosidase-p2 (AID 348; in the data active means potency below about 10 µM; further: potency means the concentration at half of the fitted maximal effect); details: purified GBA, blue fluorogenic substrate, 40 min
Chain of Lysosomal acid glucosylceramidase (Homo sapiens) (P04062 whole entry, looked up): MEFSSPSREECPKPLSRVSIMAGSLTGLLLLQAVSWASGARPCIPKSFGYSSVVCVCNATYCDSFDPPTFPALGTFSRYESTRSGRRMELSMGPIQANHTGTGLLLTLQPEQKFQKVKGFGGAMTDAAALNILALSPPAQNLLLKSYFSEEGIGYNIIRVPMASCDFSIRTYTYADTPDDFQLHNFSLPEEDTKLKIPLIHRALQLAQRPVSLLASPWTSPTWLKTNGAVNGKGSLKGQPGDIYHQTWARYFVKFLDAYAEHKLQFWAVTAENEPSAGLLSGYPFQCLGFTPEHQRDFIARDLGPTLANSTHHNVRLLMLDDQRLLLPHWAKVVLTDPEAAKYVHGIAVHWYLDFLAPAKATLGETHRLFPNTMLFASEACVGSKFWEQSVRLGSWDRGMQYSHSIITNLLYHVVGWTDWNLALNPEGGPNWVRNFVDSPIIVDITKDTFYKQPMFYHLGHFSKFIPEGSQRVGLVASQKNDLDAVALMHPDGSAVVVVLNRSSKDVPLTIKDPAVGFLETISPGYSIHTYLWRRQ
Procedure, shortened: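 Compounds titrated from 0.6 nM upwards against 0.2 nM enzyme in pH 5.9 citric acid/KH2PO4, taurocholate, tween-20; blue fluorogenic substrate 80 uM, 40 min room temperature, stopped and read Ex 365/Em 440 for AC50.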

[2] = AP1 Signaling Pathway (AID 357; active means well fitted curve in either direction with a large enough effect, not every such curve was filed as active; further: on the % scale 0 is the no-effect control and ±100 the full control effect); details: ME-180 AP-1-bla reporter, EGF-induced, beta-lactamase ratio, 5 h; at 7.69 µM (top of the series) unless noted
Procedure, shortened: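 AP-1-bla ME-180 cells with beta-lactamase reporter under AP-1 response element, stimulated with EC50 EGF; compounds titrated, 5 hours at 37 degrees Celsius. CCF4 read at 460/530 nm ratio; positive and negative modulators judged by AC50.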

[3] = target: Cytochrome P450 1A2 (Homo sapiens) (UniProt P05177); test: p450-cyp1a2 (AID 410; calls by dose curve; further: potency means the concentration at half of the fitted maximal effect); details: recombinant CYP1A2, luciferin-ME demethylation, luminescence; series mostly up to 57 µM
Chain of Cytochrome P450 1A2 (Homo sapiens) (P05177 whole entry, looked up): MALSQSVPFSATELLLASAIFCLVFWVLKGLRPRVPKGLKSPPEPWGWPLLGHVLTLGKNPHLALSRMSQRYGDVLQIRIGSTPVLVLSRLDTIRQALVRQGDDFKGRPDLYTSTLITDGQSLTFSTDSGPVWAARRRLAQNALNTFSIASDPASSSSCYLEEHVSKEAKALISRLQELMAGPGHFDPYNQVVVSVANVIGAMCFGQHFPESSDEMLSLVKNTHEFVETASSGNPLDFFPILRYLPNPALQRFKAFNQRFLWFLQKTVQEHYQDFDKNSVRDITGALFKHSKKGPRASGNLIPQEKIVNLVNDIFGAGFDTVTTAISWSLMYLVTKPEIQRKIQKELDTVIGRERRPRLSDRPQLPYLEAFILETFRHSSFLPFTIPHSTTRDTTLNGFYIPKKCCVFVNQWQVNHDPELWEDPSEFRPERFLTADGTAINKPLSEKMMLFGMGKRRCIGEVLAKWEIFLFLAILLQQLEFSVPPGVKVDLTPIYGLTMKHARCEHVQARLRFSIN
Procedure, shortened: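 Human CYP1A2 (20nM) demethylated Luciferin-ME at its Km (100uM) in 100mM KPO4. After 10 min compound preincubation, NADPH regeneration ran the reaction 60 min at room temperature. Luciferin was read by luminescence, normalized to 57 uM furafylline.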

[4] = Stat Signaling Pathway (AID 446; active means well fitted curve in either direction with a large enough effect, not every such curve was filed as active;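 further: ME-180 cervical cancer cells given 40 pM IL-6 alongside compound; SIE-controlled beta-lactamase reporter measured as 460/530 nm FRET emission ratio; on the % scale 0 is the no-effect control and ±100 the full control effect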); details: ME-180 SIE beta-lactamase reporter, IL-6 stimulated, 5 h; series mostly up to 7.69 µM
Procedure, shortened: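 IL-6/STAT signaling read in ME-180 cells via an SIE beta-lactamase reporter. Stimulus was 40 pM IL-6 (its AC50) for 5 hrs, so both activation and inhibition register.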

[5] = target: Glucocorticoid receptor (Homo sapiens) (UniProt P04150); test: GR-GFP Redistribution (AID 450;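 active means compounds whose dose series gives a full or clear partial fitted curve of increased nuclear translocation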; further: potency means the concentration at half of the fitted maximal effect); details: U2OS GR-GFP nuclear translocation, laser cytometry, 2 h
Chain of Glucocorticoid receptor (Homo sapiens) (P04150 whole entry, looked up, the tested form may be a part): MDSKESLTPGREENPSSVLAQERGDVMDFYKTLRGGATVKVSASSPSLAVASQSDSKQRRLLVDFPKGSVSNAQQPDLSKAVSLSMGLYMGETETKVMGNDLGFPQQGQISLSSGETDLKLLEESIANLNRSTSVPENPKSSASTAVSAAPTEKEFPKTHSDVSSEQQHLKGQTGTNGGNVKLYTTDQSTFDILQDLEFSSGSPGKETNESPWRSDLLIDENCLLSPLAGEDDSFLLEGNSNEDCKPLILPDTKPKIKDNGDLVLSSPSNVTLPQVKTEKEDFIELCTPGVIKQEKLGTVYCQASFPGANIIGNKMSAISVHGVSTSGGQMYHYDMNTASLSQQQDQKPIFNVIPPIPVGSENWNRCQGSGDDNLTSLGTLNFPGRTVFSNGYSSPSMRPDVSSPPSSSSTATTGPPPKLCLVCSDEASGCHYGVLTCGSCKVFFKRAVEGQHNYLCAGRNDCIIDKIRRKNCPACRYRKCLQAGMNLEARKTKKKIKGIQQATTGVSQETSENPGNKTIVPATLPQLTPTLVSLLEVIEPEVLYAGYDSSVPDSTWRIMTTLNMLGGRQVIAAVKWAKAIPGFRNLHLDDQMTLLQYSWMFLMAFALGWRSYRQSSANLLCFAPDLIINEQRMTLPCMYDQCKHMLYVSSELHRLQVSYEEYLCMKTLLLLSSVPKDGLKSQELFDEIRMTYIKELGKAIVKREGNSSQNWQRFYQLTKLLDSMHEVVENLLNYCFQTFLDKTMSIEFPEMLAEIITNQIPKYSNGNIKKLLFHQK

[6] = target: Glucocorticoid receptor (Homo sapiens) (UniProt P04150); test: GR-EFC Redistribution (AID 451; calls by dose curve; further: potency means the concentration at half of the fitted maximal effect); details: CHO-K1 GR-EFC translocation, beta-gal luminescence, 2 h
Procedure, shortened: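 CHO-K1 cells expressing nuclear EA and GR-ED fragments of b-gal; compounds titrated up to 46 uM final, 2 h at 37 C. GR nuclear translocation read as complemented b-gal luminescence after 1 h RT detection.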

[7] = target: Mitogen-activated protein kinase 10 (Mus musculus) (UniProt Q61831); test: JNK3 AlphaScreen Assay (AID 530; active means well fitted curve in either direction with a large enough effect, not every such curve was filed as active;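 further: kinase came from lysate of stimulated human HepG2 cells; signal reports phosphorylation of biotinylated GST-cJun 1-79 at Ser73 with 10 µM ATP; on the % scale 0 is the no-effect control and ±100 the full control effect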); details: JNK3 lysate, c-Jun phosphorylation; series mostly up to 57.1 µM
Procedure, shortened: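 qHTS format: compounds tested as titrations against IL-1beta/TNF-alpha-activated HepG2 lysate JNK3 with biotin-GST-cJun substrate and 10 uM ATP at room temperature. Loss of anti-phospho-cJun AlphaScreen signal indicates inhibition.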

[8] = target: Dual specificity protein kinase CLK4 (Homo sapiens) (UniProt Q9HAZ1); test: qHTS Assay for Inhibitors of CDC-like Kinase 4 (Kinase-Glo Assay) (AID 1770); details: recombinant Clk4, Kinase-Glo ATP depletion luminescence; series mostly up to 66.7 µM; further: nearly all actives have a fitted effect of over 65% in size; further: potency means the concentration at half of the fitted maximal effect
Chain of Dual specificity protein kinase CLK4 (Homo sapiens) (Q9HAZ1 whole entry, looked up): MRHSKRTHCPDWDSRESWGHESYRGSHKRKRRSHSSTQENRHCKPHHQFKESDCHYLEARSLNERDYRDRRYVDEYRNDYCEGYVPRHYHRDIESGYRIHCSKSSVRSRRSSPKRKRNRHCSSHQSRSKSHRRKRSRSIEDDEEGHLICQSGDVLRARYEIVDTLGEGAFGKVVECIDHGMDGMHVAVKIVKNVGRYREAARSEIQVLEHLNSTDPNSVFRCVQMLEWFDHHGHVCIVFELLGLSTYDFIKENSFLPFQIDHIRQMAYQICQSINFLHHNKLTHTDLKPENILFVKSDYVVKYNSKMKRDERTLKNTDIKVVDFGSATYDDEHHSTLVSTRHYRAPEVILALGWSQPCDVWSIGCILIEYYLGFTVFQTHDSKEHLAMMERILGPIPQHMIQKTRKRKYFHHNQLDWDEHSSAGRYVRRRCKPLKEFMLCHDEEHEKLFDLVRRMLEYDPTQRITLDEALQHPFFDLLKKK
Procedure, shortened: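 25 nM Clk4 with 100 uM RS repeat peptide and 1 uM ATP (final) in Tris pH7.5, 10 mM MgCl2, 4.5 h at room temperature. Remaining ATP measured by Kinase-Glo luciferase luminescence.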

[9] = target: Dual specificity protein kinase CLK4 (Homo sapiens) (UniProt Q9HAZ1); test: qHTS Assay for Inhibitors of CDC-like Kinase 4 (ADP-Glo Assay) (AID 1771); details: recombinant CLK4, ADP-Glo luminescence; series mostly up to 80 µM; further: nearly all actives have a fitted effect of over 70% in size; further: potency means the concentration at half of the fitted maximal effect
Procedure, shortened: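 Clk4 (25 nM) was incubated 1 hr at room temperature with 100 uM RS repeat peptide and 1 uM ATP in buffer with 2 mM MgCl2, 0.5 mM EGTA, 2.5 mM DTT. ADP formed was quantified by ADP-Glo luminescence.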

[10] = target: Dual specificity protein kinase CLK4 (Homo sapiens) (UniProt Q9HAZ1); test: qHTS Assay for Inhibitors of CDC-like Kinase 4 (ADP-FP Assay) (AID 1795); details: Transcreener ADP fluorescence polarization; series mostly up to 50 µM; further: nearly all actives have a fitted effect of over 60% in size; further: potency means the concentration at half of the fitted maximal effect
Procedure, shortened: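 Recombinant Clk4 (6.25 nM) phosphorylated 100 uM RS repeat peptide with 1 uM ATP in 25 mM Tris pH 7.5, 10 mM MgCl2, 0.5 mM EGTA, 2.5 mM DTT, 0.01% Triton X-100 for 1 h. ADP was detected by Transcreener ADP2 competitive fluorescence polarization after 30 min at room temperature.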

[11] = target: Ubiquitin carboxyl-terminal hydrolase 1 (Homo sapiens) (UniProt O94782); test: Inhibitors of USP1/UAF1: Pilot qHTS (AID 504865); details: purified USP1/UAF1, Ub-rhodamine cleavage fluorescence; series mostly up to 54.9 µM;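 further: rhodamine fluorescence freed from ubiquitin-rhodamine substrate followed over time; top concentration of the series differs between compounds; on the % scale 0 is the no-effect control and ±100 the full control effect; nearly all actives have a fitted effect of over 35% in size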
Chain of Ubiquitin carboxyl-terminal hydrolase 1 (Homo sapiens) (O94782 whole entry, looked up): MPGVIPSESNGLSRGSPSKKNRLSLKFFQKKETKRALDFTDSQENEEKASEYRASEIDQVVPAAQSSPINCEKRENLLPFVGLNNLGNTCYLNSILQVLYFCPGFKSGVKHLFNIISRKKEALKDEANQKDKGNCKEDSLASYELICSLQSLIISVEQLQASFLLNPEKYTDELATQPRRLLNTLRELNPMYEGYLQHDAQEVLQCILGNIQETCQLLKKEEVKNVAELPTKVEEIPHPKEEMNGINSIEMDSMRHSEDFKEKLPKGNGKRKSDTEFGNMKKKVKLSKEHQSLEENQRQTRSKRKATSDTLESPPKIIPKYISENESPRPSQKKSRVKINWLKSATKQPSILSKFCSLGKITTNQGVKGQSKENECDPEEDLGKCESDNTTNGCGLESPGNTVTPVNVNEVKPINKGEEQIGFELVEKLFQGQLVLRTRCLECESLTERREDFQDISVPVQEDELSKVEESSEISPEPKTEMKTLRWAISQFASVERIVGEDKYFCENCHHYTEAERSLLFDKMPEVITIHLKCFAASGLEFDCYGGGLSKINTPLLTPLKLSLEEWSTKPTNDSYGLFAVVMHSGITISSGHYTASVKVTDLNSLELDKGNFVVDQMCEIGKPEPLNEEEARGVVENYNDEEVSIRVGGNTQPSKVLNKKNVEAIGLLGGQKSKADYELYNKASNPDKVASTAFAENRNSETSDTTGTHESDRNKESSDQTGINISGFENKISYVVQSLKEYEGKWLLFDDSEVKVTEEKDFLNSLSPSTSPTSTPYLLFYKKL
Procedure, shortened: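 USP1/UAF1 complex at 1 nM preincubated 15 min at room temperature with compound, then Ub-Rho substrate added at 150 nM final. Fluorescence (480/540 nm) read kinetically in 50 mM HEPES pH 7.8, 0.5 mM EDTA, 1 mM TCEP, 0.1 mg/ml BSA, 0.01% Tween-20.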

[12] = target: Cytochrome P450 2C9 (Homo sapiens) (UniProt P11712); test: qHTS Assay for Inhibitors and Substrates of Cytochrome P450 2C9 (AID 883); details: recombinant CYP2C9, luciferin-H luminescence, 60 min; series mostly up to 57.1 µM; further: nearly all actives have a fitted effect of over 60% in size; further: potency means the concentration at half of the fitted maximal effect
Chain of Cytochrome P450 2C9 (Homo sapiens) (P11712 whole entry, looked up): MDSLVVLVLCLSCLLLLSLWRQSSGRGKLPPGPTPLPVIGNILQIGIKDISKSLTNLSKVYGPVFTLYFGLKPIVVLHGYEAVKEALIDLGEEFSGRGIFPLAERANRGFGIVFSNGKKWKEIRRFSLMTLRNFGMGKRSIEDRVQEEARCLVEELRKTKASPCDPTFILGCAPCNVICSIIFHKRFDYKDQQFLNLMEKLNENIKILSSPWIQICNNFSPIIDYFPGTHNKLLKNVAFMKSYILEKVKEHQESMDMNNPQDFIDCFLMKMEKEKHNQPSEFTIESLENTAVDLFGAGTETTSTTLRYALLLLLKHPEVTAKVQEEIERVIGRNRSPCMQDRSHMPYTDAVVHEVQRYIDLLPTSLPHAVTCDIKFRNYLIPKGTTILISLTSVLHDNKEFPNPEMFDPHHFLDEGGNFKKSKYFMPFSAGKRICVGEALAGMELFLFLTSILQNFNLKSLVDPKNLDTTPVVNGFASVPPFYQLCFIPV
Procedure, shortened: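 Human CYP2C9 (10nM) with Luciferin-H at 100uM (its KM) in 25mM KPO4; compound preincubated 10 min at 37C, then NADPH regeneration for 60 min at 37C. Luciferin read by luminescence after detection reagent; normalized to 57uM sulphaphenazole as full inhibition.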

[13] = target: Cytochrome P450 3A4 (Homo sapiens) (UniProt P08684); test: qHTS Assay for Activators of Cytochrome P450 3A4 (AID 885); details: recombinant CYP3A4, Luciferin-PPXE luminescence, 60 min; series mostly up to 57.1 µM; further: nearly all actives have a fitted effect of over 65% in size
Chain of Cytochrome P450 3A4 (Homo sapiens) (P08684 whole entry, looked up): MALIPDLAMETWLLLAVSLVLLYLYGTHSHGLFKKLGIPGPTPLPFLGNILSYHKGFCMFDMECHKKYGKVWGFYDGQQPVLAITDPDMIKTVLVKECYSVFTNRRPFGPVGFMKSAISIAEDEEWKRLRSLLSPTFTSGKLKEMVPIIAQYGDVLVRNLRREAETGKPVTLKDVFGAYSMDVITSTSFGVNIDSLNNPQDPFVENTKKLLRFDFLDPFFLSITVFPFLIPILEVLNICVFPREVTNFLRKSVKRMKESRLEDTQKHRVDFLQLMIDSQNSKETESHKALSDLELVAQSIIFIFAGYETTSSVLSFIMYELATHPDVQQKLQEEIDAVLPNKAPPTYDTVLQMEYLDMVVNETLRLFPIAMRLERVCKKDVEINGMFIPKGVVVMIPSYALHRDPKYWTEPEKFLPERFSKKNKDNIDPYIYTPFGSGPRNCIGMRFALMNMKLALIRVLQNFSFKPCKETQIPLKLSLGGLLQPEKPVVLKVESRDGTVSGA
Procedure, shortened: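 Quantitative HTS format: compounds preincubated with 20nM human CYP3A4 and Luciferin-PPXE substrate at KM, reaction started by NADPH regeneration, stopped after 60 min, luciferase luminescence read 20 min later.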

[14] = target: Cytochrome P450 2D6 (Homo sapiens) (UniProt P10635); test: qHTS Assay for Inhibitors and Substrates of Cytochrome P450 2D6 (AID 891); details: recombinant CYP2D6, luciferin-ME EGE luminescence; series mostly up to 57.1 µM; further: potency means the concentration at half of the fitted maximal effect; nearly all actives have a fitted effect of over 60% in size
Procedure, shortened: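 Human CYP2D6 (5 nM) with 30 uM Luciferin-ME EGE (at Km) in 100 mM KPO4, compound preincubated 10 min, then NADPH regeneration system for 60 min at room temperature. Luciferin read by luminescence; normalized to 1.43 uM quinidine.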

[15] = target: Cytochrome P450 2C19 (Homo sapiens) (UniProt P33261); test: qHTS Assay for Inhibitors and Substrates of Cytochrome P450 2C19 (AID 899); details: recombinant CYP2C19, luciferin-H EGE luminescence; series mostly up to 57.1 µM; further: potency means the concentration at half of the fitted maximal effect; nearly all actives have a fitted effect of over 60% in size
Procedure, shortened: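 5 nM human CYP2C19 with 10uM Luciferin-H EGE (at KM) in 50mM KPO4, compound preincubated 10 min at 37C, then NADPH regeneration for 60 min at 37C. Luciferin read by luminescence after detection reagent; normalized to 57uM ketoconazole as full inhibition.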

[16] = NCATS anti-infectives library activity on HEK293 viability as a counter-qHTS vs the C. elegans viability qHTS (AID 1745854); details: HEK293 viability counter-screen; series mostly up to 41.8 µM; further: on the % scale 0 is the no-effect control and ±100 the full control effect
Procedure, shortened: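 HEK293 cells, 1500 per well, exposed 24 hr at 37C in 5% CO2 to compounds in a 1:5 titration, up to 41.7 uM final. Viability read as CellTiter-Glo luminescence after 10 min at room temperature.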

[17] = NFAT Signaling Pathway (AID 444; active means well fitted curve in either direction with a large enough effect, not every such curve was filed as active); details: Jurkat NFAT-bla M1, carbachol, beta-lactamase ratio, 5 h; at 7.69 µM (top of the series) unless noted
Procedure, shortened: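 Jurkat cells with NFAT-driven β-lactamase reporter and co-expressed M1 receptor, stimulated with carbachol (final 1 uM, ~EC50), compound titration, 5 h at 37 °C. CCF4 loaded 1 h at RT; 460/530 nm ratio gave %activity and AC50.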

[18] = target: 3',5'-cyclic-AMP phosphodiesterase 4B (Homo sapiens) (UniProt Q07343); test: qHTS Assay for Inhibitors of PDE-IV (AID 607; active means well fitted activation curve with a large enough effect in the main read-out, with a control signal flat, not every such curve was filed as active; further: % of control where 0% means no effect); details: HEK293 ACTOne CNG channel cells, membrane potential fluorescence; series mostly up to 22.9 µM
Chain of 3',5'-cyclic-AMP phosphodiesterase 4B (Homo sapiens) (Q07343 whole entry, looked up): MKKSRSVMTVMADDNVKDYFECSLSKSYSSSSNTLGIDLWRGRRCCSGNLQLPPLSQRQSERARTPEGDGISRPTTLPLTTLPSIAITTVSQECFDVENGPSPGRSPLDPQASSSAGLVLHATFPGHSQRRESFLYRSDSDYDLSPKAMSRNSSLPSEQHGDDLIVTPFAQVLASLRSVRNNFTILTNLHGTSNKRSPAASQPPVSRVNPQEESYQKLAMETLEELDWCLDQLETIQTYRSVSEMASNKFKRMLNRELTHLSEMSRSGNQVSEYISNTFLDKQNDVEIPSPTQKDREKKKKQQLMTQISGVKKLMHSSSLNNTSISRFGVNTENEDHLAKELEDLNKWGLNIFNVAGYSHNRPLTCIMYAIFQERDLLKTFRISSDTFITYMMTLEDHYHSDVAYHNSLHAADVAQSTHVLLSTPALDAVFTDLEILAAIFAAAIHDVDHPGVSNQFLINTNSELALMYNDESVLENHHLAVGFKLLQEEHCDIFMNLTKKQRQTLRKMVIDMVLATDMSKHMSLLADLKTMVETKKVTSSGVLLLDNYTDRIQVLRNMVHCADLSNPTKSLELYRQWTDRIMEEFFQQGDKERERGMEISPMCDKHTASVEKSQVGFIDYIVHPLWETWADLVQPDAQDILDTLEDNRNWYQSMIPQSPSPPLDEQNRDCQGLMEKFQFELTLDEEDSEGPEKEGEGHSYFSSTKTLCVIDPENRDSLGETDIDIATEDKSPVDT
Procedure, shortened: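 Live HEK293 cells with a modified cyclic nucleotide-gated (CNG) channel report intracellular cAMP via membrane-potential dye fluorescence (ex 535/em 590 nm). Endogenous PDE-IV was targeted. Compounds were tested at up to 22.9 uM final; RO 20-1724 100 uM served as control.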

[19] = target: Cytochrome P450 3A4 (Homo sapiens) (UniProt P08684); test: qHTS Assay for Inhibitors and Substrates of Cytochrome P450 3A4 (AID 884); details: recombinant CYP3A4, Luciferin-PPXE luminescence; series mostly up to 57.1 µM; further: potency means the concentration at half of the fitted maximal effect; nearly all actives have a fitted effect of over 50% in size
Procedure, shortened: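 20 nM human CYP3A4 with 25 uM Luciferin-PPXE (at KM) in 200 mM KPO4, preincubated 10 min with compound; NADPH regeneration started a 60 min RT reaction. Luciferin detected by luminescence, normalized to 57 uM ketoconazole as full inhibition.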

[20] = qHTS Assay for Identification of Small Molecule Agonists for Hypoxia Response Element Signaling Pathway (AID 914; active means well fitted activation curve with a large enough effect in the signal ratio, with a control signal flat, not every such curve was filed as active; the % refers to the signal ratio; further: % of control where 0% means no effect); details: ME-180 (cervical carcinoma) HRE-bla reporter, beta-lactamase ratio, CoCl2, 17 h; activation: active compounds read high
Procedure, shortened: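 HRE-bla ME-180 assay for agonist-like enhancement of an EC50 CoCl2 stimulus: 17 h at 37 degrees Celsius, CCF4 for 2.5 h, ratiometric 460/530 nm signal converted to %Activity and fitted to AC50.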

c1cncc(CNc2nc(-c3cccnc3)nc3ccccc23)c1
inactive: Potency [1] > 11.4 µM | activity change, negative = inhibition [2] -12.9% | outcome [4] | Potency [5] > 46 µM | Potency [6] > 46 µM | Potency [7] | Potency [11]
active: Potency [3] 0.316 µM | Potency [8] 7.08 µM | Potency [9] 12.6 µM | Potency [10] 11.2 µM

O=c1ccc2cc3ccoc3cc2o1
inactive: Potency [5] > 46 µM | Potency [6] > 46 µM | Potency [7] | outcome [13] | Potency [16]
active: Potency [3] 0.0316 µM | Potency [12] 7.94 µM | Potency [14] 2 µM | Potency [15] 3.98 µM

CN1CCN(c2ncc3nc(CCc4ccccc4)c(=O)n(CCc4ccccc4)c3n2)CC1
inactive: Potency [1] > 11.4 µM | activity change, negative = inhibition [2] -6.08% | activity change, negative = inhibition [17] -18.1% | outcome [4] | Potency [5] > 9.22 µM | Potency [6] > 46 µM | Potency [7] | Potency [8] | Potency [9] | Potency [10] | Potency [11]

COc1cccc(Nc2ncc3ncc(=O)n(CCC#N)c3n2)c1
active: Potency [3] 1 µM | Potency [8] 6.31 µM | Potency [9] 3.55 µM | Potency [10] 2.51 µM
inactive: Potency [1] > 11.4 µM | activity change, negative = inhibition [2] -26.1% | activity change, negative = inhibition [17] -0.673% | outcome [4] | Potency [5] > 9.22 µM | Potency [6] > 46 µM | Potency [7] | Potency [18] | outcome [13] | Potency [11]

CN1CCN(c2ncc3nc(-c4cn(C)c5ccccc45)c(=O)n(C[C@H]4CCCO4)c3n2)CC1
active: Potency [3] 6.31 µM
inactive: Potency [1] > 11.4 µM | activity change, negative = inhibition [2] -8.04% | activity change, negative = inhibition [17] 3.64% | outcome [4] | Potency [6] > 46 µM | Potency [18] | Potency [12] | Potency [8] | Potency [9] | Potency [10] | Potency [11]

CN(C)c1ncc2nc(CCc3ccccc3)c(=O)n(CCc3ccccc3)c2n1
inactive: Potency [1] > 11.4 µM | activity change, negative = inhibition [2] -11.1% | activity change, negative = inhibition [17] -22.4% | outcome [4] | Potency [5] > 9.22 µM | outcome [13] | activation [20] 21.3% | Potency [8] | Potency [9] | Potency [10] | Potency [11]
active: Potency [3] 6.31 µM | Potency [19] 6.31 µM
